The whole screen tested about 200,000 compounds, of which about 5,100 (2.5%) were called active.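 How the source made its calls: active means activation above the screen-wide mean activation plus 3 SD (cut at about 130% in these data); inactive means the rest.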 The sample as a whole holds a higher share of actives than the screen did.
test: potentiators of IFN-gamma driven STAT1 reporter – cell-based, HTS, luciferase reporter, primary screen (AID 932); details: NIH 3T3 STAT1-luciferase reporter, luminescence, at 5.5 µM, hits give high values, 100% = IFN-gamma alone, no compound;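 further: raw ratio to IFN-gamma control signal so 100% means no change and 0% no light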

SMILES | activation (% of control)
CCCC(NC(=O)c1ccco1)c1nc2ccccc2[nH]1 (stereo not given) | 97.5% (inactive)
CCNC(=O)NNC(=O)C1CC(c2cccs2)=NO1 (stereo not given) | 100% (inactive)
Cc1cccc(N=Nc2c(O)[nH]c3ccc(F)cc23)c1 | 161% (active)
COC(=O)c1ccccc1SC1CC(=O)N(c2cccc(C)c2)C1=O (stereo not given) | 94.5% (inactive)
O=C(/C=C/c1ccco1)Nc1cccc(-c2nc3ccccc3[nH]2)c1 | 119% (inactive)
CC1=C(C(=O)N(C)C)C(c2ccccc2OC(F)F)NC(=O)N1 (stereo not given) | 104% (inactive)
CCCCOC(=O)c1[nH]c(C)c(C(=O)OC)c1C | 134% (active)
CN(C)Cc1ccc(F)cc1Sc1cc(Cl)ccc1Cl | 98.7% (inactive)
CCOC(=O)N1CCC(NC(=O)c2ccc3nc(N4CCOCC4)sc3c2)CC1 | 102% (inactive)
CCCCCC(=O)Nc1ccc(-c2cn3cccnc3n2)cc1 | 103% (inactive)
COc1ccc2nc(Nc3nc4ccc(NC(C)=O)cc4s3)sc2c1 | 109% (inactive)
Cc1ccc(C)c(NC(=S)NNC(=O)c2csc(C)c2)c1 | 97.8% (inactive)
NC(=S)N/N=C/c1ccc([N+](=O)[O-])cc1 | 121% (inactive)
COc1cccc(C(=O)Nc2nc3ccc(S(C)(=O)=O)cc3s2)c1 | 119% (inactive)
Cc1ccc(-c2csc(NNC(=O)c3ccccc3)n2)cc1 | 102% (inactive)
Cc1ccc(S(=O)(=O)NCCc2nnc3ccc(SCc4cccnc4)nn23)cc1 | 99% (inactive)
CCOC(=O)/C(C#N)=C/c1ccc(N2CCCCC2)cc1 | 155% (active)
CCNc1nc(-c2cc3ccccc3o2)cs1 | 176% (active)
CC1(C)C(c2cccs2)=[N+]([O-])C2(CCCCC2=O)N1O (stereo not given) | 105% (inactive)
Cc1ccn(-c2cccc(-n3ccc(C)n3)n2)n1 | 135% (active)
COc1cccc(CC2(CO)CCN(Cc3cnc(-c4cccc(C)c4)nc3)CC2)c1 | 99.5% (inactive)
CCc1nnc(NC(=O)CSc2nc(SC)ns2)s1 | 101% (inactive)
O=C(NC1CCCC1)c1ccc(Br)s1 | 108% (inactive)
Cc1csc(NC(=O)Nc2ccccc2[N+](=O)[O-])n1 | 133% (active)
Cc1ccc(NC(=O)CN(C)CC(=O)Nc2cccc(F)c2)cc1[N+](=O)[O-] | 67.3% (inactive)
C/C(=N\NS(=O)(=O)c1ccc(Cl)cc1)c1ccc(NC(=O)c2ccco2)cc1 | 142% (active)
O=C(C(=O)N1CCc2ccccc2C1)c1c[nH]c2ccccc12 | 105% (inactive)
O=C(CSc1ccsc1[N+](=O)[O-])N1CCCCC1 | 94.8% (inactive)
O=C(NCCCN1CCN(c2ccc(F)cc2)CC1)Nc1ccc([N+](=O)[O-])cc1 | 88.3% (inactive)
Cc1ccc(C(=O)N/C(=C\c2cccs2)C(=O)NCCc2ccccn2)cc1C | 103% (inactive)
